{"source": "paper PMC7826789", "about": "(International Journal of Molecular Sciences, 2021)"}
{"smiles": "O=C1Nc2ccc(I)cc2C1=Cc1cc(Br)c(O)c(Br)c1", "note": "[GW305074X]", "values": [{"measurement": "Kinases covered", "setting": "MAPK3", "value": "MAPK3"}]}
{"smiles": "CC(C)COC(=O)c1ccc2c(c1)/C(=C/Nc1ccc(S(N)(=O)=O)cc1)C(=O)N2", "note": "[GW416981X]", "values": [{"measurement": "Kinases covered", "setting": "MELK", "value": "MELK"}]}
{"smiles": "Cc1ccc(C(=O)NCC(N)=O)cc1-n1c(C)cc(OCc2ccc(F)cc2F)c(Br)c1=O", "note": "[PFE-PKIS 1]", "values": [{"measurement": "Kinases covered", "setting": "MAPK14", "value": "MAPK14"}]}
{"smiles": "COc1cc2ncnc(Nc3cccc(Cl)c3F)c2cc1O[C@H]1CC[C@H]([C@@H]2NCCNC2=O)CC1", "note": "[BI00133844]", "values": [{"measurement": "Kinases covered", "setting": "MEK5", "value": "MEK5"}]}
{"smiles": "COc1ccc(-c2cc3c(C)nc(N)nc3n([C@H]3CC[C@H](OCCO)CC3)c2=O)cn1", "note": "[PFE-PKIS 29]", "values": [{"measurement": "Kinases covered", "setting": "MTOR", "value": "MTOR"}]}
{"smiles": "COc1cc2ncnc(Nc3ccc(F)c(Cl)c3)c2cc1O[C@H]1CC[C@H](N)CC1", "note": "[BIBW3133BS]", "values": [{"measurement": "Kinases covered", "setting": "MEK5", "value": "MEK5"}, {"measurement": "Kinases covered", "setting": "MKNK1", "value": "MKNK1"}]}
{"smiles": "CNc1nc(Nc2ccc(C(=O)N3CCOCC3)cc2OC)nc2[nH]cc(Cl)c12", "note": "[JH-II-127]", "values": [{"measurement": "Kinases covered", "setting": "MLCK", "value": "MLCK"}]}
{"smiles": "CCCS(=O)(=O)Nc1ccc(F)c(-n2cc(-c3cncc(OC)c3)nn2)c1F", "note": "[BI00865461]", "values": [{"measurement": "Kinases covered", "setting": "MEK5", "value": "MEK5"}]}
{"smiles": "Cc1ccc(-n2nc(C(C)(C)C)cc2NC(=O)Nc2ccc(OCCN3CCOCC3)cc2)cc1", "note": "[BIRB0876BS]", "values": [{"measurement": "Kinases covered", "setting": "MAPK14", "value": "MAPK14"}]}
{"smiles": "CCn1c(-c2nonc2N)nc2cncc(CNC3CCNCC3)c21", "note": "[SB-747651A]", "values": [{"measurement": "Kinases covered", "setting": "MSK1", "value": "MSK1"}]}
{"smiles": "NS(=O)(=O)c1ccc(N/N=C2\\C(=O)Nc3ccc(C(=O)NCCc4c[nH]cn4)cc32)cc1", "note": "[GW300660X]", "values": [{"measurement": "Kinases covered", "setting": "MELK", "value": "MELK"}]}
{"smiles": "Nc1nccc(-c2c(-c3ccc(F)cc3)ncn2C2CCN(Cc3ccccc3)CC2)n1", "note": "[SB-219980]", "values": [{"measurement": "Kinases covered", "setting": "MAPK14", "value": "MAPK14"}, {"measurement": "Kinases covered", "setting": "MAPK9", "value": "MAPK9"}]}
{"smiles": "CN(C)C/C=C/C(=O)Nc1ccc(C(=O)Nc2cccc(Nc3ncc(Cl)c(-c4c[nH]c5ccccc45)n3)c2)cc1", "note": "[THZ1]", "values": [{"measurement": "Kinases covered", "setting": "MAPK8", "value": "MAPK8"}]}
{"smiles": "Fc1ccc(-c2nn3ccccc3c2-c2ccncc2)cc1", "note": "[GW434756X]", "values": [{"measurement": "Kinases covered", "setting": "MAPK14", "value": "MAPK14"}, {"measurement": "Kinases covered", "setting": "MAPK9", "value": "MAPK9"}]}
{"smiles": "CNC(=O)c1c(F)cccc1Nc1nc(Nc2cc3c(cc2OC)CCN3C(=O)CN(C)C)nc2[nH]ccc12", "note": "[GSK1838705]", "values": [{"measurement": "Kinases covered", "setting": "MYLK", "value": "MYLK"}]}
{"smiles": "O=C(O)/C=C/C(=O)O.OCCCNc1nccc(-c2c(-c3ccc(F)cc3)nn3cc(C(F)(F)F)ccc23)n1", "note": "[GW569293E]", "values": [{"measurement": "Kinases covered", "setting": "MAPK14", "value": "MAPK14"}, {"measurement": "Kinases covered", "setting": "MAPK9", "value": "MAPK9"}]}
{"smiles": "CCc1nc(-c2cccc(C)c2)c(-c2ccncc2)s1", "note": "[TPKI-106]", "values": [{"measurement": "Kinases covered", "setting": "MAPK14", "value": "MAPK14"}]}
{"smiles": "CCOc1cc(N2CCC(O)CC2)ccc1Nc1ncc2c(n1)N(C)c1ccccc1C(=O)N2C", "note": "[XMD8-92]", "values": [{"measurement": "Kinases covered", "setting": "MAPK7", "value": "MAPK7"}]}
{"smiles": "CCOc1ccc2c(-c3ccnc(Nc4cc(OC)cc(C(F)(F)F)c4)n3)cnn2n1", "note": "[GW807982X]", "values": [{"measurement": "Kinases covered", "setting": "MAPK15", "value": "MAPK15"}]}
{"smiles": "C[C@@H](Oc1cc(-n2cnc3ccc(OC4CCN(C)CC4)cc32)sc1C(N)=O)c1ccccc1Cl", "note": "[GSK579289A]", "values": [{"measurement": "Kinases covered", "setting": "NEK2", "value": "NEK2"}]}
{"smiles": "CCCc1cc(N2CCCN(C)CC2)nc2sc3c(N)ncnc3c12", "note": "[BI00604564]", "values": [{"measurement": "Kinases covered", "setting": "MKNK2", "value": "MKNK2"}]}
{"smiles": "CCOc1cc(C(=O)N2CCC(N3CCN(C)CC3)CC2)ccc1Nc1ncc2c(n1)N(C1CCCC1)c1ccccc1C(=O)N2C", "note": "[ERK5-IN-1]", "values": [{"measurement": "Kinases covered", "setting": "MAPK7", "value": "MAPK7"}]}
{"smiles": "Nc1ncnc2occ(-c3ccc(NC(=O)Nc4cc(C(F)(F)F)ccc4F)cc3)c12", "note": "[GW770249X]", "values": [{"measurement": "Kinases covered", "setting": "MUSK", "value": "MUSK"}]}
{"smiles": "CCOc1ccc2c(-c3ccnc(Nc4cccc(C(F)(F)F)c4)n3)cnn2n1", "note": "[GW811761X]", "values": [{"measurement": "Kinases covered", "setting": "MAPK15", "value": "MAPK15"}]}
{"smiles": "O=c1[nH]c2cc(Nc3ccc(F)cc3F)ccc2n1CC1CCCCC1", "note": "[BI00601000]", "values": [{"measurement": "Kinases covered", "setting": "MAPK14", "value": "MAPK14"}]}
{"smiles": "COc1ccc(-c2cc3c(C)nc(N)nc3n([C@H]3CC[C@H](O)CC3)c2=O)cn1", "note": "[PFE-PKIS 40]", "values": [{"measurement": "Kinases covered", "setting": "MTOR", "value": "MTOR"}]}
{"smiles": "CC(C)C(=O)N[C@@H]1CCN(C(=O)Nc2nc3c(s2)-c2nc(-c4ccccc4Cl)ncc2CC3)C1", "note": "[BI00047804]", "values": [{"measurement": "Kinases covered", "setting": "NEK3", "value": "NEK3"}]}
{"smiles": "C[C@@H](Oc1cc(-n2cnc3ccc(CN4CCN(C)CC4)cc32)sc1C(N)=O)c1ccccc1C(F)(F)F", "note": "[GSK461364]", "values": [{"measurement": "Kinases covered", "setting": "NEK2", "value": "NEK2"}]}
{"smiles": "COCCNC(=O)c1ccc(-c2cc(C(=O)NC3CC3)cc(F)c2C)cc1", "note": "[GW868318]", "values": [{"measurement": "Kinases covered", "setting": "MAPK14", "value": "MAPK14"}]}
{"smiles": "FC1=CC(C3=NC2=CC(OC)=C(OC)C=C2C(N[C@H]4[C@H]([C@](C)(O)C)CNC4)=N3)=C(O)C=C1.Cl.Cl", "note": "[CCT241533]", "values": [{"measurement": "Kinases covered", "setting": "MARK3", "value": "MARK3"}]}
{"smiles": "O=C(Nc1n[nH]c2cc(-c3ccsc3)ccc12)C1CC1", "note": "[SB-732932]", "values": [{"measurement": "Kinases covered", "setting": "MAPK15", "value": "MAPK15"}]}
{"smiles": "CCc1ccc(Oc2nccc(-c3c(-c4ccc(F)cc4)ncn3C3CCNCC3)n2)cc1", "note": "[SB-242719]", "values": [{"measurement": "Kinases covered", "setting": "MAPK14", "value": "MAPK14"}]}
{"smiles": "Cc1ccc(-c2cc(-c3c[nH]nc3-c3ccccn3)ccn2)cc1", "note": "[GW684088]", "values": [{"measurement": "Kinases covered", "setting": "MINK1", "value": "MINK1"}]}
{"smiles": "Cc1cnc(Nc2ccc(F)cc2Cl)nc1-c1c[nH]c(C(=O)N[C@H](CO)c2cccc(Cl)c2)c1", "note": "[Vertex 11e]", "values": [{"measurement": "Kinases covered", "setting": "MAPK1", "value": "MAPK1"}, {"measurement": "Kinases covered", "setting": "MAPK3", "value": "MAPK3"}]}
